Consider 14 compounds from PubChem BioAssay (Tox21).

Several values for one entry are separate records, joined by “and”; a condition that tells them apart may be missing. Equal entries are not always repeated. Inconclusive results are not listed. The source holds several records for some structures; these can differ, active in one and inactive in another. Activity calls are given as the source filed them. Calls come from the whole dose curve; as a rule, active = well fitted curve in the direction sought with a large enough effect in the repeat runs; inconclusive = weak or mixed curves; inactive = no such curve, though single readings can be large; an effect the other way counts as inactive or inconclusive.

A short description of assay [1]: Caspase-3/7 induction in HepG2 cells by small molecules, qHTS cell viability counter screen (AID 1346981). Note: nearly all actives have a fitted effect of over 30% in size. Note: potency is the fitted concentration of half-maximal effect. Put shortly:
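HepG2, WT, 2,000 cells/well; 5 hr pre-incubation 37 C/5% CO2; compound pin-transferred from DMSO; 16 hr exposure; CellTiter-Fluor, 1 hr; fluorescence read.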

In assay [2] the target is Nuclear receptor subfamily 1 group I member 2 (Homo sapiens) (UniProt O75469). Nature of the assay: Human pregnane X receptor (PXR) small molecule agonists, qHTS assay (AID 1346982). Note: potency is the fitted concentration of half-maximal effect; nearly all actives have a fitted effect of over 35% in size. Put shortly: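 Luciferase signal from ONE-Glo (30 min, room temperature) measured activation of hPXR-driven CYP3A4 reporter expression in PXR-Luc HepG2 cells treated with compounds for 24 hr at 37 C.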
A general note: In qHTS, concentration-response curves come from the screen itself.

Assay [3] deals with Cytochrome P450 2D6 (Homo sapiens) (UniProt P10635). The assay can be described thus: Cytochrome P450 Family 2 Subfamily D Member 6 (CYP2D6) small molecule antagonists: luciferase reporter qHTS assay (AID 1671196). Note: nearly all actives have a fitted effect of over 50% in size. Note: potency is the fitted concentration of half-maximal effect. A digest of the protocol: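 Read-out is luminescence from luciferin formed by CYP2D6 turnover of a proluciferin substrate, recorded as relative luminescence units. Reactions ran 1 h at room temperature after NADPH regeneration solution was added.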
On the technique in general: In a reporter assay the amount or activity of a reporter protein is the signal.

Assay [4] deals with Cytochrome P450 2C19 (Homo sapiens) (UniProt P33261). Nature of the assay: Cytochrome P450 Family 2 Subfamily C Member 19 (CYP2C19) small molecule antagonists: luciferase reporter qHTS assay (AID 1671197). Note: nearly all actives have a fitted effect of over 65% in size. Note: potency is the fitted concentration of half-maximal effect. A digest of the protocol:
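P450-Glo CYP2C19 screening system; proluciferin substrate; DMSO compound stocks; 10 min RT preincubation; NADPH regeneration, 1 h at 37C; luciferin detection reagent, 20 min RT; luminescence as RLU.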

For assay [5], the target named is Cytochrome P450 2C9 (Homo sapiens) (UniProt P11712). The assay can be described thus: Cytochrome P450 Family 2 Subfamily C Member 9 (CYP2C9) small molecule antagonists: luciferase reporter qHTS assay (AID 1671198). Note: nearly all actives have a fitted effect of over 50% in size. Note: potency is the fitted concentration of half-maximal effect. A digest of the protocol: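 CYP2C9 activity was measured with a P450-Glo proluciferin substrate. Enzyme–substrate mix was held with compound for 10 min at room temperature, then NADPH regeneration solution was added for 1 h at 37C. Luciferin product was read as luminescence.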

Assay [6] can be described thus: Caspase-3/7 induction in CHO-K1 cells by small molecules, qHTS assay (AID 1346980). Note: % is set by controls: 0 for no effect and ±100 for the full control effect; nearly all actives have a fitted effect of over 15% in size. A digest of the protocol: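 Wild-type cells were seeded at 1,500 per well and settled 5 hr at 37 C, 5% CO2, then exposed to DMSO-dissolved compounds for 17 hr. Caspase-Glo 3/7 reagent was added, and luminescence was read after 30min at room temperature.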
The target of assay [7] is Nuclear receptor subfamily 1 group I member 2 (Rattus norvegicus) (UniProt Q9R1A7). Nature of the assay: Rat pregnane X receptor (rPXR) activation by small molecules, qHTS assay (AID 1346983). Note: % is set by controls: 0 for no effect and ±100 for the full control effect; nearly all actives have a fitted effect of over 20% in size. The settings on record: rPXR luciferase reporter cells, One-Glo luminescence, 24 h; max activation: stronger effect = higher value. A digest of the protocol:
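Cell-based rPXR luciferase reporter assay, 2,000 cells per well, rested 5hr at 37 C before compound addition in DMSO, then 24 hr at 37 C. One-Glo reagent was added and luminescence read after 30 min at room temperature.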

Assay [8] concerns the target Nuclear receptor subfamily 1 group I member 2 (Homo sapiens) (UniProt O75469). The assay can be described thus: CYP3A4 induction through human pregnane X receptor (PXR) by small molecules, qHTS assay (AID 1346984). Note: % is set by controls: 0 for no effect and ±100 for the full control effect; nearly all actives have a fitted effect of over 40% in size. Put shortly:
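Luminescence readout: luciferase signal after One-Glo (30 min, room temperature), following 3 h at 37C with 3uM final Luciferin-IPA P450 substrate. Cells were DPX-2 (HepG2, PXR/CYP3A4-luc co-transfected) dosed for 24 h.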

Assay [9] has the same target. The assay can be described thus: Human pregnane X receptor (PXR) activation by small molecules, qHTS assay (AID 1346985). Note: % is set by controls: 0 for no effect and ±100 for the full control effect; nearly all actives have a fitted effect of over 40% in size. Put shortly: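 DPX-2 cells (HepG2 co-transfected with a PXR response element and a CYP3A4-promoter luciferase construct) were seeded at 2,000 per well, rested 5 hr at 37C, then exposed to DMSO-dissolved compounds for 24 hr. Activation was read as luciferase luminescence.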

Sequence of Nuclear receptor subfamily 1 group I member 2 (Homo sapiens) (O75469 whole entry, looked up): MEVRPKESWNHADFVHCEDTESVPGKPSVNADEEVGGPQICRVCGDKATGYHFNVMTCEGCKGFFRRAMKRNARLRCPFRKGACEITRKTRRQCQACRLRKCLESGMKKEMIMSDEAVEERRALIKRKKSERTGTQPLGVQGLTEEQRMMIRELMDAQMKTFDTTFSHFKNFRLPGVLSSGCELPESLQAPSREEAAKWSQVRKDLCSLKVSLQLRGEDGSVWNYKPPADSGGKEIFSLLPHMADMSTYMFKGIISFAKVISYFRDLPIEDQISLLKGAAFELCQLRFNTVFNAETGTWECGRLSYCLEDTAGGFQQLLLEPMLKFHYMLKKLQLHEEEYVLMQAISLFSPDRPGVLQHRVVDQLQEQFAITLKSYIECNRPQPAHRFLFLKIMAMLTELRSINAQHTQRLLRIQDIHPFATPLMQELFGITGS
Sequence of Cytochrome P450 2D6 (Homo sapiens) (P10635 whole entry, looked up): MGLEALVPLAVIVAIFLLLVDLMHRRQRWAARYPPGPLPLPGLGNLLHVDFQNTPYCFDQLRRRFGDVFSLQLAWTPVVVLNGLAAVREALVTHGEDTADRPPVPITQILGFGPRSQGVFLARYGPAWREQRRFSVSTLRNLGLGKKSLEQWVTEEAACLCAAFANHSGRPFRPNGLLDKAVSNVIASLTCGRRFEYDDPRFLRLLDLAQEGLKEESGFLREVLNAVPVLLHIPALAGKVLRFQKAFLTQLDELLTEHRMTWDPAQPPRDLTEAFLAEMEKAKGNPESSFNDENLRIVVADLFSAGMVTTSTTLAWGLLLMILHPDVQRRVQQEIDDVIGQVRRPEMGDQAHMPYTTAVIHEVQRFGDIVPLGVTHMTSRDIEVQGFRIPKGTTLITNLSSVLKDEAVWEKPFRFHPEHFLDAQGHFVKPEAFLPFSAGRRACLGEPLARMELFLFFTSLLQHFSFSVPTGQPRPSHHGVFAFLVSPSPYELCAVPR
Sequence of Cytochrome P450 2C19 (Homo sapiens) (P33261 whole entry, looked up): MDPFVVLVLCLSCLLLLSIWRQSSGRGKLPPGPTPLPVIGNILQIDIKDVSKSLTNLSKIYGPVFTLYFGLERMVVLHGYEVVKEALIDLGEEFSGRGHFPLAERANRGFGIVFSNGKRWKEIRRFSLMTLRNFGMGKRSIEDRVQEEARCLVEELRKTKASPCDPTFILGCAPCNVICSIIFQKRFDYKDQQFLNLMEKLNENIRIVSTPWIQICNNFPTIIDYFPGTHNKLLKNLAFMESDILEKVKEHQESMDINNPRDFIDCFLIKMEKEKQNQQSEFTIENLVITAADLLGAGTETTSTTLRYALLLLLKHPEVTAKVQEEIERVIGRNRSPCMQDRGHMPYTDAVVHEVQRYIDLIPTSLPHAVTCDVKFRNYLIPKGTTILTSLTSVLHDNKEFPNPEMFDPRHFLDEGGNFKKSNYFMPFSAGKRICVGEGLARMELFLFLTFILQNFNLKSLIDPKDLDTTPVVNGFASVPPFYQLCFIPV
Sequence of Cytochrome P450 2C9 (Homo sapiens) (P11712 whole entry, looked up): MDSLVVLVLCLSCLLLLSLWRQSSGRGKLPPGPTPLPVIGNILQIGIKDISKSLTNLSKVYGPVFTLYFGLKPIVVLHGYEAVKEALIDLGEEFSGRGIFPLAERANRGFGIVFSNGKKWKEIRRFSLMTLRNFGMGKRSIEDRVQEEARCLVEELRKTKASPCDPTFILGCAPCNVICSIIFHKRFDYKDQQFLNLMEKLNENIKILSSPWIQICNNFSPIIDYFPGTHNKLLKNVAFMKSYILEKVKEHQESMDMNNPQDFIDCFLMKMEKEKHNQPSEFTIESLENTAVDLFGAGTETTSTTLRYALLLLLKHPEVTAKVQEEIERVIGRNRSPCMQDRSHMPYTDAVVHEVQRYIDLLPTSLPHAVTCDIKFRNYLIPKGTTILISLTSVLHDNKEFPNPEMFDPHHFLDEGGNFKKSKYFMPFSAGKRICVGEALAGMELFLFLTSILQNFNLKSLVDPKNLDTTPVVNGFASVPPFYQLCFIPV
Sequence of Nuclear receptor subfamily 1 group I member 2 (Rattus norvegicus) (Q9R1A7 whole entry, looked up): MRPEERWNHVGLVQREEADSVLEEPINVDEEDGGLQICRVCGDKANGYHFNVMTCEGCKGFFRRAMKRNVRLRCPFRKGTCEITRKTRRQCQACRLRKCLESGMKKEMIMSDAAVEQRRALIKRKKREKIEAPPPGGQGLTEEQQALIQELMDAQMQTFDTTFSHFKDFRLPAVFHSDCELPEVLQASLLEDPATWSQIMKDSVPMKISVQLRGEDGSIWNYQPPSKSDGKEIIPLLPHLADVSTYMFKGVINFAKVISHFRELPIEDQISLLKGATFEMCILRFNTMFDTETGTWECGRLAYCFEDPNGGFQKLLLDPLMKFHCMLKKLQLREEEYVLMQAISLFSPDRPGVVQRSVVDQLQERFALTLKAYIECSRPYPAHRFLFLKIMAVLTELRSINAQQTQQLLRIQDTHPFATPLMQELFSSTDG

With `O=C1C=CC(=O)N1c1ccc(Cc2ccc(N3C(=O)C=CC3=O)cc2)cc1`, the Potency in assay [1] was 68.6 µM (active); in assay [2], 4.86 µM (active); in [4] it was 7.96 µM (active); in [5] it was 5.64 µM (active). The Potency entry in assay [3] is “inactive”.

With `Cc1cc(=O)oc2cc(N(C)C)ccc12`, the Potency result in assay [6] was “inactive”. In addition, the results for the Potency in [2], in [4] and in [5] were 48.6 µM (active), 79.6 µM (active) and 44.8 µM (active), respectively.

On to `c1ccc(CSCc2ccccc2)cc1`, for which, in [1], the Potency entry is “inactive”. For the same compound, the Potency in assay [2] is 27.2 µM (active); in assay [4] it was 2.82 µM (active); in assay [5], 35.5 µM (active).

For the compound `Cc1cc(O)c(C(C)(C)C)cc1C(C)(C)C`, the figures for the Potency in assay [4] and in [5] were 17.8 µM (active) and 28.3 µM (active), respectively.

Turning to `CCCCN(CCCC)c1ccc(C(=O)c2ccccc2C(=O)O)c(O)c1`, the Potency was 61.7 µM (active) in assay [2] and 6.39 µM (active) in assay [5]. For the same compound, the Potency entry in assay [3] was “inactive”.

For the compound `CCCC1O[C@@H]2C[C@H]3[C@@H]4CCC5=CC(=O)C=C[C@]5(C)[C@H]4[C@@H](O)C[C@]3(C)[C@]2(C(=O)CO)O1` (stereo partly drawn), in assay [6], the Potency result was “inactive”. For the same compound, the Potency in assay [4] was 39.9 µM (active) and inactive; in assay [5], 39.9 µM (active) and 35.6 µM (active).

As to `O=c1c(-c2ccccc2)c1-c1ccccc1`, the Potency is 11.9 µM (active) in [2], 7.76 µM (active) in [4] and 17.4 µM (active) in assay [5]. In addition, the max activation in assay [7] was -15.6% (inactive). Besides, the Potency entry in assay [8] and in [9] was “inactive” throughout.

With `C/C=C1/C(=O)C[C@H]2[C@@H]3CCC4=CC(=O)CC[C@]4(C)[C@H]3CC[C@]12C`, in assay [6], the Potency entry was “inactive”. The Potency in assay [4] was 3.98 µM (active); in [5] it was 31.6 µM (active).

As for `CCCCCCCCS(=O)C(C)Cc1ccc2c(c1)OCO2` (stereo not drawn), the Potency in assay [1] is 69.9 µM (active); in assay [2] it was 19.7 µM (active); in [3], 64.6 µM (active); in assay [4] it was 40.7 µM (active); in [5], 1.62 µM (active).

For the compound `O=c1cccccc1O`, the Potency entry in [1], in assay [3], in assay [4] and in [5] was “inactive” in each case. Moreover, the Potency in [2] was 69.9 µM (active).

As for `C[C@@H](NCCCc1cccc(C(F)(F)F)c1)c1cccc2ccccc12`, the Potency result in assay [8] and in [5] was “inactive” in each case. The Potency is 0.0389 µM (active) in [3] and 8.71 µM (active) in assay [4].

Consider `On1ccccc1=S`, for which, in [1], the Potency is 15.2 µM (active).

Regarding `CC/C(=C(\c1ccc(O)cc1)c1ccc(OCCN(C)C)cc1)c1ccccc1`, the Potency is 43.4 µM (active) in [1], 6.87 µM (active) in assay [2] and 71.2 µM (active) in assay [5].

Consider `Clc1ccc(C(Cn2ccnc2)OCc2ccc(Sc3ccccc3)cc2)c(Cl)c1` (stereo not drawn), for which the Potency entry in assay [1] is “inactive”. The Potency in [2] was 26.6 µM (active); in assay [3] it was 0.389 µM (active); in assay [4] it was 2.75 µM (active); in [5] it was 2.75 µM (active).
